Measured values as given in the supplement of paper PMC10646978.
± gives the standard deviation.

These compounds were tested on RAW-Dual (murine macrophage reporter line) (assay: NF-kB reporter (SEAP) activity fold change vs agonist alone; higher = enhanced NF-kB activity). Conditions: modulator concentration 10 µM; agonist: CpG ODN 1826 0.5 ug/mL.
In short: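 RAW-Dual murine macrophage reporter cells were seeded at 50 000 per well in 384-well plates and pre-incubated 1 hour at 37 °C with compound pin-transferred to 10 μM final. After 1 hour, a PRR agonist was added and cells incubated overnight. Supernatant NF-κB (SEAP, QUANTI-Blue, 620 nm absorbance) and IRF (Lucia luciferase, QUANTI-Luc, luminescence) signals were divided by the mean agonist-only control on the same plate to give fold change. Two replicate plates were averaged, with errors by propagation.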

Compound | NF-kB reporter
Cc1cc(=O)nc(SCCc2ccccc2)[nH]1 | 1.13 ± 0.11
CC(=O)c1c(C(C)=O)c(C)n(-c2ccccc2N)c1C | 1.04 ± 0.081
Cc1ccc(CCC(=O)N2CC(N3C(=O)C4CC=CCC4C3=O)C2)cc1F (stereo not given) | 0.728 ± 0.26
CCN(CC)C(=O)N1CCN(C)CC1.O=C(O)CC(O)(CC(=O)O)C(=O)O | 1.04 ± 0.19
CC1CC2(NC(=O)NC2=O)C(C)CN1C (stereo not given) | 0.933 ± 0.061
COc1ccc(NC(=O)CN2C(=O)c3ccccc3C2=O)c([N+](=O)[O-])c1 | 0.798 ± 0.064
COc1ccccc1N1CCN(CC(O)COc2cccc3ccccc23)CC1 (stereo not given) | 0.878 ± 0.22
COc1cc2c(Oc3ccc4[nH]c(C)cc4c3F)ncnc2cc1OCCCN1CCCC1 | 0.607 ± 0.097
CCOc1ccc(Cc2cc([C@@H]3O[C@H](SC)[C@@H](O)[C@H](O)[C@H]3O)ccc2Cl)cc1 | 0.968 ± 0.25
Cc1cn(-c2cc(NC(=O)c3ccc(C)c(Nc4nccc(-c5cnccn5)n4)c3)cc(C(F)(F)F)c2)cn1 | 0.892 ± 0.22
O=C(Nc1ccc(-c2cn3ccsc3n2)cc1)C1CCCC1 | 1.14 ± 0.09
O=Cc1ccc(OCc2cccc([N+](=O)[O-])c2)c(Br)c1 | 0.777 ± 0.091
CN(C)CC(c1ccc(O)cc1)C1(O)CCCCC1.O=C(O)CCC(=O)O (stereo not given) | 0.101 ± 0.0077
O=C(CCCCCN1C(=O)c2cccc3cccc(c23)C1=O)NCCCO | 0.997 ± 0.08
Cc1cc(C(=O)Nc2ccccc2S(C)(=O)=O)no1 | 1.17 ± 0.069
N#CC(=Cc1cn(Cc2ccccc2Cl)c2ccccc12)c1nn(CCO)c(N)c1C#N | 0.919 ± 0.077
O=c1cc(CO)occ1O | 0.97 ± 0.075
CCOc1ccc(N=Cc2c(Nc3ccc(OCC)cc3)nc3ccccn3c2=O)cc1 | 1.17 ± 0.13
CC(NCCC(c1ccccc1)c1ccccc1)c1ccccc1.Cl (stereo not given) | 0.274 ± 0.11
O=C(Cn1nc(S(=O)(=O)c2cccc(F)c2)ccc1=O)N1CCc2ccccc2C1 | 1.03 ± 0.097

Compound | NF-kB reporter
COc1cc2c(Nc3ccc(Br)cc3F)ncnc2cc1OCC1CCN(C)CC1 | 0.825 ± 0.04
O=C(c1ccc(S(=O)(=O)N2CCCC2)cc1)N1CC(Nc2ccncn2)C1 | 0.978 ± 0.1
Cc1cc(C)n(-c2ccc(=O)n(CCNS(=O)(=O)c3ccccc3F)n2)n1 | 1.08 ± 0.09
O=C(CC12CC3CC(CC(C3)C1)C2)N1CCCCC1 | 0.863 ± 0.064
COc1ccc(CNC2CCCc3ccccc32)c(OC)c1 (stereo not given) | 0.48 ± 0.13
O=S(=O)(NCc1ccc(-c2cccnc2)nc1)c1ccc(OC(F)(F)F)cc1 | 0.947 ± 0.068
O=c1oc2cc(O)ccc2s1 | 1.11 ± 0.088
CNCCC=C1c2ccccc2CCc2ccccc21.Cl | 0.45 ± 0.07
CCc1nc(N)nc(N)c1-c1ccc(Cl)cc1 | 1.23 ± 0.11
Fc1ccc(CN2CCc3c([nH]c4ccccc34)C2)c(F)c1 | 0.636 ± 0.051
CCOc1nc2cccc(C(=O)O)c2n1Cc1ccc(-c2ccccc2-c2nc(=O)o[nH]2)cc1 | 1.29 ± 0.17
COc1ccc2c(C)nc(Nc3nc(C)cc(-c4ccccc4)n3)nc2c1 | 0.791 ± 0.079
Cc1cc(C(=O)NCc2sc(-c3ccccc3Cl)nc2C)c(C)o1 | 0.883 ± 0.039
Cc1cccc2sc(NNC(=O)c3ccc(S(=O)(=O)N4CCc5ccccc5C4)cc3)nc12 | 0.923 ± 0.093
COC(=O)C1=C(C)NC(C)=C(C(=O)OC(C)(C)CN(C)CCC(c2ccccc2)c2ccccc2)C1c1cccc([N+](=O)[O-])c1.Cl (stereo not given) | 0.167 ± 0.023
O=C(O[C@@H]1C[C@@H]2C[C@@H]3C[C@H](C1)N2CC3=O)c1c[nH]c2ccccc12 [Prestw-1510] | 0.575 ± 0.048
COc1cc(C=Nc2ccc3oc(-c4ccc(C(C)(C)C)cc4)nc3c2)ccc1OC(=O)c1ccc(Cl)cc1Cl | 0.994 ± 0.056
O=C(c1ccc(I)cc1)N(C1CCCCC1)C1CCCCC1 | 0.976 ± 0.1
Cc1occc1C(=O)Nc1ccc(F)c(F)c1 | 1.07 ± 0.12
Cc1cc(C(=O)O)n[nH]1 | 1.01 ± 0.077

Same assay, conditions: modulator concentration 10 µM; agonist: LPS 0.1 ug/mL

Compound | NF-kB reporter
Cc1cc(=O)nc(SCCc2ccccc2)[nH]1 | 1.27 ± 0.082
CC(=O)c1c(C(C)=O)c(C)n(-c2ccccc2N)c1C | 0.992 ± 0.1
Cc1ccc(CCC(=O)N2CC(N3C(=O)C4CC=CCC4C3=O)C2)cc1F (stereo not given) | 1.1 ± 0.1
CCN(CC)C(=O)N1CCN(C)CC1.O=C(O)CC(O)(CC(=O)O)C(=O)O | 0.975 ± 0.18
CC1CC2(NC(=O)NC2=O)C(C)CN1C (stereo not given) | 1.01 ± 0.088
COc1ccc(NC(=O)CN2C(=O)c3ccccc3C2=O)c([N+](=O)[O-])c1 | 0.948 ± 0.087
COc1ccccc1N1CCN(CC(O)COc2cccc3ccccc23)CC1 (stereo not given) | 1.21 ± 0.2
COc1cc2c(Oc3ccc4[nH]c(C)cc4c3F)ncnc2cc1OCCCN1CCCC1 | 1.03 ± 0.052
CCOc1ccc(Cc2cc([C@@H]3O[C@H](SC)[C@@H](O)[C@H](O)[C@H]3O)ccc2Cl)cc1 | 1.27 ± 0.072
Cc1cn(-c2cc(NC(=O)c3ccc(C)c(Nc4nccc(-c5cnccn5)n4)c3)cc(C(F)(F)F)c2)cn1 | 1.17 ± 0.059
O=C(Nc1ccc(-c2cn3ccsc3n2)cc1)C1CCCC1 | 1.1 ± 0.15
O=Cc1ccc(OCc2cccc([N+](=O)[O-])c2)c(Br)c1 | 0.737 ± 0.057
CN(C)CC(c1ccc(O)cc1)C1(O)CCCCC1.O=C(O)CCC(=O)O (stereo not given) | 0.562 ± 0.045
O=C(CCCCCN1C(=O)c2cccc3cccc(c23)C1=O)NCCCO | 0.993 ± 0.064
Cc1cc(C(=O)Nc2ccccc2S(C)(=O)=O)no1 | 1.04 ± 0.08
N#CC(=Cc1cn(Cc2ccccc2Cl)c2ccccc12)c1nn(CCO)c(N)c1C#N | 0.959 ± 0.053
O=c1cc(CO)occ1O | 0.901 ± 0.076
CCOc1ccc(N=Cc2c(Nc3ccc(OCC)cc3)nc3ccccn3c2=O)cc1 | 0.984 ± 0.13
CC(NCCC(c1ccccc1)c1ccccc1)c1ccccc1.Cl (stereo not given) | 0.64 ± 0.047
O=C(Cn1nc(S(=O)(=O)c2cccc(F)c2)ccc1=O)N1CCc2ccccc2C1 | 1.07 ± 0.085

Compound | NF-kB reporter
COc1cc2c(Nc3ccc(Br)cc3F)ncnc2cc1OCC1CCN(C)CC1 | 1.01 ± 0.11
O=C(c1ccc(S(=O)(=O)N2CCCC2)cc1)N1CC(Nc2ccncn2)C1 | 0.986 ± 0.086
Cc1cc(C)n(-c2ccc(=O)n(CCNS(=O)(=O)c3ccccc3F)n2)n1 | 1.08 ± 0.086
O=C(CC12CC3CC(CC(C3)C1)C2)N1CCCCC1 | 0.99 ± 0.11
COc1ccc(CNC2CCCc3ccccc32)c(OC)c1 (stereo not given) | 0.812 ± 0.088
O=S(=O)(NCc1ccc(-c2cccnc2)nc1)c1ccc(OC(F)(F)F)cc1 | 1.01 ± 0.091
O=c1oc2cc(O)ccc2s1 | 1.02 ± 0.07
CNCCC=C1c2ccccc2CCc2ccccc21.Cl | 1.14 ± 0.21
CCc1nc(N)nc(N)c1-c1ccc(Cl)cc1 | 1.07 ± 0.054
Fc1ccc(CN2CCc3c([nH]c4ccccc34)C2)c(F)c1 | 0.378 ± 0.05
CCOc1nc2cccc(C(=O)O)c2n1Cc1ccc(-c2ccccc2-c2nc(=O)o[nH]2)cc1 | 1.14 ± 0.32
COc1ccc2c(C)nc(Nc3nc(C)cc(-c4ccccc4)n3)nc2c1 | 0.879 ± 0.065
Cc1cc(C(=O)NCc2sc(-c3ccccc3Cl)nc2C)c(C)o1 | 1 ± 0.081
Cc1cccc2sc(NNC(=O)c3ccc(S(=O)(=O)N4CCc5ccccc5C4)cc3)nc12 | 0.973 ± 0.063
COC(=O)C1=C(C)NC(C)=C(C(=O)OC(C)(C)CN(C)CCC(c2ccccc2)c2ccccc2)C1c1cccc([N+](=O)[O-])c1.Cl (stereo not given) | 0.807 ± 0.17
O=C(O[C@@H]1C[C@@H]2C[C@@H]3C[C@H](C1)N2CC3=O)c1c[nH]c2ccccc12 [Prestw-1510] | 0.718 ± 0.056
COc1cc(C=Nc2ccc3oc(-c4ccc(C(C)(C)C)cc4)nc3c2)ccc1OC(=O)c1ccc(Cl)cc1Cl | 0.981 ± 0.11
O=C(c1ccc(I)cc1)N(C1CCCCC1)C1CCCCC1 | 1.03 ± 0.099
Cc1occc1C(=O)Nc1ccc(F)c(F)c1 | 0.998 ± 0.16
Cc1cc(C(=O)O)n[nH]1 | 0.891 ± 0.15
